PubChem BioAssay (NCI)
About 83,000 compounds went through this panel and 20% of them were active in at least one assay; those are over-represented in the sample as a whole.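 Activity criterion: percent growth below 10, measured after cells in 96-well plates were exposed to a single compound concentration for 48 hours.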 A number with no mark means an inactive call. Activity calls are given as the source filed them.

Experiments:
Experiment in all cases: NCI-60 one-dose screen, 48 h (100 = growth as untreated, 0 = no growth, -100 = all killed)
Conditions in all cases: 10 µM unless noted
NCI-H23 lung = system: NCI-H23 lung
NCI-H226 lung = system: NCI-H226 lung
NCI-H322M lung = system: NCI-H322M lung
HOP-62 NSCLC = system: HOP-62 NSCLC
NCI-H460 lung = system: NCI-H460 lung
NCI-H522 lung = system: NCI-H522 lung
A549/ATCC NSCLC = system: A549/ATCC NSCLC
786-0 renal = system: 786-0 renal
COLO 205 colon = system: COLO 205 colon
DU-145 prostate = system: DU-145 prostate
K-562 leukemia = system: K-562 leukemia
MDA-MB-231 breast = system: MDA-MB-231 breast
RXF 393 renal = system: RXF 393 renal
SF-268 CNS = system: SF-268 CNS
SF-295 CNS = system: SF-295 CNS
SF-539 CNS = system: SF-539 CNS
UACC-257 melanoma = system: UACC-257 melanoma
M14 melanoma = system: M14 melanoma
HCT-15 colon = system: HCT-15 colon
MALME-3M melanoma = system: MALME-3M melanoma

| SMILES | growth (NCI-H23 lung) | growth (NCI-H226 lung) | growth (NCI-H322M lung) | growth (HOP-62 NSCLC) | growth (NCI-H460 lung) | growth (NCI-H522 lung) | growth (A549/ATCC NSCLC) | growth (786-0 renal) | growth (COLO 205 colon) | growth (DU-145 prostate) | growth (K-562 leukemia) | growth (MDA-MB-231 breast) | growth (RXF 393 renal) [%] | growth (SF-268 CNS) | growth (SF-295 CNS) | growth (SF-539 CNS) | growth (UACC-257 melanoma) | growth (M14 melanoma) | growth (HCT-15 colon) | growth (MALME-3M melanoma) |
| --- | --- | --- | --- | --- | --- | --- | --- | --- | --- | --- | --- | --- | --- | --- | --- | --- | --- | --- | --- | --- |
| CCCOc1ccc2c(c1)CC[C@@H]1[C@@H]2CC[C@@]2(C)[C@H]1CC[C@]2(C)O | 93.2% | 92.3% | 71.4% | 89.7% | 35.8% | 76.4% | 63.7% | 90.3% | 28.2% | 91.6% | 1.46% (active) | 51.1% | 83.7 | 81.5% | 58.7% | 67.5% | 73.8% | 79.5% | 56.7% |  |
| Cc1ccc(C=C2C(Cl)=C(Cl)C(Cl)=C2Cl)cc1 | -57.5% (active) | -79% (active) | -37.2% (active) | -58.6% (active) | -31.3% (active) | -57.2% (active) | -61.2% (active) | -86.8% (active) | -80.3% (active) | -45.3% (active) | 24.6% | -6.71% (active) |  | -68.6% (active) | -19.5% (active) | -84.5% (active) | -83.2% (active) | -85.8% (active) | -69.5% (active) | -45.1% (active) |
| C[N+]1(CCC[N+]2(C)C[C@@H]3[C@H](C2)[C@@H]2C=C[C@H]3C2)CCOCC1 (some centres undefined) | 105% | 110% | 106% | 94.3% | 116% | 106% | 111% | 109% | 104% | 140% | 110% | 104% | 121 | 115% | 113% | 100% | 112% | 108% | 91.4% |  |
| CCC(C)(C)C(=O)O[C@H]1C[C@@H](C)C=C2C=C[C@H](C)[C@H](CC[C@@H]3C[C@@H](O)CC(=O)O3)[C@H]21 | 48.7% | 64% | 51% | 80.7% | 24.3% | 8.21% (active) | 67.5% | 51.5% | 68.3% | 95.3% | 63.3% |  | 36.1 | 33.2% | 11.7% | 90.7% | 86.7% | 59.3% | 54.7% | 94.1% |
| COc1cccc(/C=C2\COc3ccc(O)c(O)c3C2=O)c1OC | 60.5% | 62.8% | 32.7% | 19% | 3.8% (active) | -33.3% (active) | 32.5% | -6.52% (active) | 72.7% | 2.64% (active) | -5.62% (active) | -34.4% (active) |  | 17.4% | 83.2% | -73% (active) | 26.8% |  | -10.7% (active) | -75.9% (active) |
| C/C(=C\CCc1ccsc1)CC/C=C(\C)CCCN1CCN(CCO)CC1 | 62.2% | 67.7% | 71.8% | 69.1% | 14.6% | 71.5% | 44.8% | 32.8% | -9.2% (active) | 76.4% | -27.4% (active) | 27% |  | 71.7% | 35.9% | 57.8% | 11.4% | 14.2% | -22.2% (active) | -14.4% (active) |
| COc1ccc2nc3cc(Cl)ccc3c(N3CCN(c4ccnc(Nc5ccc(F)cc5)n4)CC3)c2c1 | 89.3% | 98.5% | 97.7% | 92.9% | 94% | -5.18% (active) | 79.5% | 70.4% | 108% | 93.1% | 43.1% | 58.4% |  | 79.2% | 75.9% | 85.4% | 105% | 102% | 48.3% | 105% |
| CCOc1nc(-c2ccccc2)cc2c(O)c(C(=O)n3nc(C)cc3C)[nH]c(=O)c12 | 97.6% | 91.8% | 103% | 105% | 107% | 104% | 102% | 100% | 108% | 111% | 86.7% | 112% |  | 99% | 101% | 101% | 112% | 102% | 100% | 102% |
| O[C@@H]1Cc2ccc3ccccc3c2N[C@H](c2ccoc2)C1 | 96.6% | 93.5% | 112% | 98.8% | 116% | 94.8% | 100% | 108% | 107% | 112% | 102% | 96.2% | 108 | 105% | 110% | 93.6% | 105% | 101% | 111% |  |
| Nc1ccc(C2=NN(c3ccccc3)C(c3ccc(Cl)cc3)C2)cc1 (centres undefined) | 92.8% | 90.9% | 88.2% | 87.2% | 99.4% | 22.7% | 83.1% | 78.4% | 101% | 81.7% | 17.5% | 88.5% |  | 82.5% | 86.6% | 81.2% | 82.1% | 72.7% | 48.7% | 105% |
